Inconclusive results are not listed. Calls of active or inactive are those of the source. The call rests on the fitted dose curve; in most records, active means well fitted curve in the direction sought with a large enough effect; inconclusive means small, poorly fitted or top-dose-only effect, or another doubt; inactive means no such curve, though single readings can be large or run the other way.

The nature of this assay: Secondary Assay for Activators of Human Pyruvate Kinase M2 isoform - Cell Titer Glo Cytotoxicity for Probe SAR. As to conditions: HeLa viability, CellTiter-Glo ATP luminescence, 24 h; series mostly up to 58.2 µM. How it is done:
NIH Chemical Genomics Center [NCGC]
Matthew G. Vander Heiden, M.D., Ph.D. [Harvard Medical School, 77 Avenue Louis Pasteur, Boston, MA 02115]
We have identified a series of activators of the M2 isoform of human pyruvate kinase. The assay described here examines the cytotoxicity of these compounds by measuring the total ATP content of Hela cells after 24 hrs of exposure to compound.
500 Hela cells/ 4ul in media (DMEM with high glucose, 10% FBS, 1x Pen Strep, 1x NEAA) were dispensed into a white solid 1536-microwell plate with a Thermo Multidrop. The plates were incubated at 37 degrees Celsius for 24 hours. The cells were then treated with compounds using the Kalypsys pin tool, delivering 23 nl of test compounds and the control doxorubicin. The plates were then incubated for an additional 24 hours at 37 degrees C after which 4 ul of Promega Cell-Titer Glo was dispensed using the Thermo Multidrop. The plates were incubated at room temperature for 10 min before reading luminescence on the Perkin Elmer ViewLux with images collected with 2x binning and a 5 sec exposure time.
Background: In ATP-based viability assays light output follows the ATP content of the culture.
For the molecule `Cc1ccc(NS(=O)(=O)c2cc3c(cc2-c2ccco2)NC(=O)CO3)cc1C`, the molecule was classed as inactive.

`COc1cccc(OC2=NS(=O)(=O)c3ccccc32)c1`: the outcome was inactive. Under `Cc1ccc(NS(=O)(=O)c2ccc3c(ccn3C)c2)cc1C` stands “inactive”. For the molecule `COc1ccccc1N1C(=O)c2ccccc2C1=O`, the outcome was inactive. Then `O=C1c2ccccc2C(=O)N1Cc1cccnc1`, with “inactive”.

As to `COc1ccccc1OC1=NS(=O)(=O)c2ccccc21`, the molecule was classed as inactive.

Regarding `O=C1CCc2cc(S(=O)(=O)Nc3ccc(Cl)cc3)ccc2N1`, the result was inactive. Under `CN(C)c1cccc(S(=O)(=O)N2CCN(S(=O)(=O)c3ccc4c(c3)OCCO4)CC2)c1` stands “inactive”; under `COc1cc(N2C(=O)c3ccccc3C2=O)c2ncccc2c1`, “inactive”.

For `Cc1ccc(C)c(OC2=NS(=O)(=O)c3ccccc32)c1`, the call was inactive. Under `Cc1ccc(NS(=O)(=O)c2ccc3c(c2)CCC(C)(C)O3)cc1C` stands “inactive”. Then `O=C1c2ccccc2C(=O)N1c1ccc(O)cc1`, with “inactive”; and `O=S1(=O)N=C(Oc2cccc(Cl)c2)c2ccccc21`, with “inactive”. Under `Cc1ccc(NS(=O)(=O)c2ccc(F)cc2)cc1C` stands “inactive”; under `Cc1cc(N2C(=O)c3ccccc3C2=O)no1`, “inactive”; under `Nc1cccc(S(=O)(=O)N2CCCN(S(=O)(=O)c3ccc4c(c3)OCCO4)CC2)c1`, “inactive”.

With `O=C1CCc2cc(S(=O)(=O)Nc3ccc(Cl)c(Cl)c3)c(F)cc2N1`, the outcome was inactive. In the case of `O=C1c2ccccc2C(=O)N1c1cc(=O)c2ccccc2[nH]1`, the molecule was called inactive. Under `Cc1cc(C)n2c(Nc3ccccc3)c(-c3ccc(C)o3)nc2n1` stands “inactive”; under `O=C1c2ccccc2C(=O)N1c1cccc2ncccc12`, “inactive”.

Consider `Cc1ccn2c(NC3CCCCC3)c(-c3ccc(C)o3)nc2c1`, for which the molecule was called inactive. Consider `COc1ccccc1NS(=O)(=O)c1ccc2c(c1)CCC(=O)N2`, for which the result was inactive. For `COc1ccc(OC2=NS(=O)(=O)c3ccccc32)cc1`, the molecule was classed as inactive.

On to `Cc1ccc(Nc2c(-c3ccc(C)o3)nc3ccccn23)cc1`, for which the molecule was called inactive. Under `COc1cc(F)c(S(=O)(=O)N2CCCN(S(=O)(=O)c3cccc(N)c3)CC2)c(F)c1` stands “inactive”; under `Cc1ccc(NS(=O)(=O)c2cc3c(cc2N(C)C)CCC(=O)N3)cc1C`, “inactive”; under `O=C1c2ccccc2C(=O)N1c1cncc2ccccc12`, “inactive”. Under `O=C1c2ccccc2C(=O)N1c1ccc2ccccc2n1` stands “inactive”; under `O=C1CCc2cc(S(=O)(=O)Nc3ccc(F)c(Cl)c3)ccc2N1`, “inactive”. For `Cc1cc2c(s1)c1cnn(Cc3ccccc3F)c(=O)c1n2C`, the molecule was called inactive.

On to `Cc1ccc(NS(=O)(=O)c2ccc(N3CCCC3=O)cc2)cc1C`, for which the outcome was inactive. Under `CSc1cc2c(s1)c1cnn(Cc3cccc(O)c3)c(=O)c1n2C` stands “inactive”; under `O=S1(=O)N=C(Oc2ccccc2)c2ccccc21`, “inactive”.

For the molecule `Cc1ccc(NS(=O)(=O)c2cc3c(cc2Br)NC(=O)CO3)cc1C`, the molecule was called inactive. Then `Cc1ccc2nc(-c3ccc(C)o3)c(Nc3ccc(Cl)cc3)n2c1`, with “inactive”; and `Cc1cc(N2C(=O)c3ccccc3C2=O)n[nH]1`, with “inactive”. Then `O=C1CCc2cc(S(=O)(=O)Nc3cc(F)cc(Cl)c3)c(F)cc2N1`, with “inactive”; and `O=C1c2ccccc2C(=O)N1Cc1ccccc1`, with “inactive”.

As for `Cc1c(Cl)cccc1NS(=O)(=O)c1cc2c(cc1Cl)CCC(=O)N2`, the outcome was inactive.

With `O=C1CCc2cc(S(=O)(=O)Nc3cccc(Oc4ccccc4)c3)ccc2N1`, the molecule was called inactive.

The values are drawn from PubChem BioAssay AID2653 (National Center for Advancing Translational Sciences (NCATS), 2010).
